# Results: PubChem BioAssay (NCATS)
# The source made the active and inactive calls. Calls come from the whole dose curve.
# Molecular target: Catechol O-methyltransferase (Homo sapiens) (UniProt P21964)
# Test: Confirmatory Screen for Target Class Profiling of Small Molecule Inhibitors of Methyltransferases (AID 1745852); for activity change, negative = inhibition: % is set by controls: 0 for no effect and ±100 for the full control effect
# Conditions: MTase-Glo luminescence, SAH detection, recombinant enzyme, stronger effect = lower value; measured here: COMT max response unless noted
# Potency is the fitted concentration of half-maximal effect.
# Sequence of Catechol O-methyltransferase (Homo sapiens) (P21964 whole entry, looked up): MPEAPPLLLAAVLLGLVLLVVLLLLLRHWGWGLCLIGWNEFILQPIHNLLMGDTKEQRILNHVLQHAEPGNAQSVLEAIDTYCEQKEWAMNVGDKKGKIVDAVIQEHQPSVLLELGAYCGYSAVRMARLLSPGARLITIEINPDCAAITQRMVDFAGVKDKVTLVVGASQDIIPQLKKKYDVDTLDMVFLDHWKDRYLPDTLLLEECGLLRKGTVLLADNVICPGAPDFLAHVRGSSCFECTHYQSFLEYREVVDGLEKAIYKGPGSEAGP
row,Structure (SMILES),activity
1,CCN(CC)C(=S)SSC(=S)N(CC)CC,-3.32%
2,COc1cc(Nc2c(C#N)cnc3cc(OCCCN4CCN(C)CC4)c(OC)cc23)c(Cl)cc1Cl,-94.4%
3,C[C@H](Cc1ccc(O)c(O)c1)[C@@H](C)Cc1ccc(O)c(O)c1,10.2%

# Molecular target: Guanidinoacetate N-methyltransferase (Homo sapiens) (UniProt Q14353)
# Test: as above
# Conditions: MTase-Glo luminescence, SAH detection, recombinant enzyme; activity change, negative = inhibition: at 57.3 µM (top of the series)
Structure (SMILES),"activity change, negative = inhibition",Potency
CCN(CC)C(=S)SSC(=S)N(CC)CC,4.64%,–
COc1cc(Nc2c(C#N)cnc3cc(OCCCN4CCN(C)CC4)c(OC)cc23)c(Cl)cc1Cl,–,12.1 µM (active)
C[C@H](Cc1ccc(O)c(O)c1)[C@@H](C)Cc1ccc(O)c(O)c1,–,30.6 µM (active)

# Molecular target: Nicotinamide N-methyltransferase (Homo sapiens) (UniProt P40261)
# Sequence (P40261 whole entry, looked up): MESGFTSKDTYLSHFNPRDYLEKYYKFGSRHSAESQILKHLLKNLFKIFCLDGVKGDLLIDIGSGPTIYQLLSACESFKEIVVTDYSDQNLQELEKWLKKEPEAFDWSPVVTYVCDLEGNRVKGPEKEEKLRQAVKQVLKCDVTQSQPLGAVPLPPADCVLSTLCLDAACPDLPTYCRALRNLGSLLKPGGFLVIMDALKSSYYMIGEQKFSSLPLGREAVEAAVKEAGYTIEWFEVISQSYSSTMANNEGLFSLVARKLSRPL
# Test: as above
# Conditions: MTase-Glo luminescence, SAH detection, recombinant enzyme, stronger effect = lower value; measured here: NNMT max response unless noted
row,Structure (SMILES),activity
1,CCN(CC)C(=S)SSC(=S)N(CC)CC,-10.3%
2,COc1cc(Nc2c(C#N)cnc3cc(OCCCN4CCN(C)CC4)c(OC)cc23)c(Cl)cc1Cl,-86.9%
3,C[C@H](Cc1ccc(O)c(O)c1)[C@@H](C)Cc1ccc(O)c(O)c1,-37.4%

# Molecular target: Phenylethanolamine N-methyltransferase (Homo sapiens) (UniProt P11086)
# Sequence (P11086 whole entry, looked up): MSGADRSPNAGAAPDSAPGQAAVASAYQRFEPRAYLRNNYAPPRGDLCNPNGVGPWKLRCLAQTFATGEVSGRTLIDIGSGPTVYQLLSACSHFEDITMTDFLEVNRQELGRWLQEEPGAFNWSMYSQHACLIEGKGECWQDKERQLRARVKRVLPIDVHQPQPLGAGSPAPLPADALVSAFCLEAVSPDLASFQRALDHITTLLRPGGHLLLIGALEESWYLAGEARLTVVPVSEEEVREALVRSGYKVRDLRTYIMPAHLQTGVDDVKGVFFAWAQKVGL
# Test: as above
# Conditions: MTase-Glo luminescence, SAH detection, recombinant enzyme, stronger effect = lower value; measured here: PNMT max response unless noted
row,Structure (SMILES),activity
1,CCN(CC)C(=S)SSC(=S)N(CC)CC,-2.02%
2,COc1cc(Nc2c(C#N)cnc3cc(OCCCN4CCN(C)CC4)c(OC)cc23)c(Cl)cc1Cl,-96.9%
3,C[C@H](Cc1ccc(O)c(O)c1)[C@@H](C)Cc1ccc(O)c(O)c1,-61.1%
